{"source": "ChEMBL document CHEMBL1157539", "about": "“Thousands of chemical starting points for antimalarial lead identification” (Nature, 2010)", "note": "Values joined by “and” are separate entries in the source; they are usually repeats but may differ in a detail not shown here. Equal values may be shown once."}
{"tested_on": "Plasmodium falciparum", "test": "GSK_TCMDC: Inhibition of Plasmodium falciparum 3D7 in whole red blood cells, using parasite LDH activity as an index of growth. Test compounds present at 2uM", "format": "functional"}
{"smiles": "N#Cc1ccc(N(CC(=O)NCCc2ccccc2)CC2CC2)c2ccccc12.O=C(O)C(F)(F)F", "Inhibition": "99%"}
{"smiles": "CN(c1cc(NC(=O)c2ccc(F)cc2)ccn1)C1CCN(Cc2cccc(O)c2)CC1.O=C(O)C(F)(F)F", "Inhibition": "100%"}
{"smiles": "CCCc1ccc2c(c1O)CCC(N(CCC)CCC)C2.Cl", "note": "(stereo not given)", "Inhibition": "90%"}
{"smiles": "CNCCCCCCOc1ccc(CC(C)NCC(O)c2cccc(C(F)(F)F)c2)cc1.Cl", "note": "(stereo not given)", "Inhibition": "100%"}
{"smiles": "CC(Cc1ccc(Oc2ccc(Cl)cc2)cc1)NCC(O)c1cccc(Cl)c1", "note": "(stereo not given)", "Inhibition": "99%"}
{"smiles": "CCOc1ccc2nccc([C@@H](O)[C@@H]3C[C@@H]4CCN3C[C@@H]4CC)c2c1", "note": "[ETHYLHYDROCUPREINE]", "Inhibition": "99%"}
{"smiles": "CCCCCCCN1C2CCC1CC(CCOc1ccnc3ccc(OC)cc13)C2", "note": "(stereo not given)", "Inhibition": "98%"}
{"smiles": "COC(=O)c1ccc(CC(C)NCC(O)c2cccc(C(F)(F)F)c2)cc1", "note": "(stereo not given)", "Inhibition": "94% and 97%"}
{"smiles": "O=C(/C=C/c1ccc(Cl)c(Cl)c1)N1CCC(CN2CCC(c3c[nH]c4ccc(O)cc34)CC2)CC1", "Inhibition": "100%"}
{"smiles": "O=C(C=Cc1ccc(-c2ccccc2)cc1)NC1CCC(CN2CCC(c3c[nH]c4ccccc34)CC2)CC1", "note": "(stereo not given)", "Inhibition": "100%"}
{"smiles": "CC[C@H]1CN2CC[C@@H]1C[C@H]2[C@H](O)c1cc(N2CCC(CO)CC2)nc2ccc(OC)cc12", "Inhibition": "99%"}
{"smiles": "COC(=O)/C=C/c1ccc(CC(C)NCC(O)c2cccc(Cl)c2)cc1", "note": "(stereo not given)", "Inhibition": "99%"}
{"smiles": "CN(C)c1cccc(CN2CC=C(c3c[nH]c4ccc(Cl)cc34)CC2)c1", "Inhibition": "93%"}
{"smiles": "C1=C(c2c[nH]c3ccccc23)CCN(Cc2ccccc2)C1", "Inhibition": "91%"}
{"smiles": "CC(Cc1ccc(SC(C)C)cc1)NCC(O)c1cccc(Cl)c1.Cl", "note": "(stereo not given)", "Inhibition": "99%"}
{"smiles": "COCCNCc1cccc(-c2cccc(CN(C(=O)Nc3ccccc3)C3CCN(Cc4ccccc4)CC3)c2)c1.O=C(O)C(F)(F)F", "Inhibition": "100%"}
{"smiles": "CC[C@H]1CN2CC[C@H]1C[C@H]2[C@H](O)c1cc(-c2ccc(F)cc2C)nc2ccc(OC)cc12.Cl", "Inhibition": "99%"}
{"smiles": "Cc1ccc(CC(C)(C)NCC(O)c2cccc(C(F)(F)F)c2)cc1.O=C(O)/C=C/C(=O)O", "note": "(stereo not given)", "Inhibition": "97%"}
{"smiles": "Cc1[nH]c2cc(Cl)ccc2c1C1=CCN(CCCCC2(C)C(=O)Nc3ccccc32)CC1", "note": "(stereo not given)", "Inhibition": "94%"}
{"smiles": "CC[C@H]1CN2CC[C@H]1C[C@H]2[C@H](OC(=O)c1ccccc1)c1cc(C#N)nc2ccc(OC)cc12", "Inhibition": "97%"}
{"smiles": "COc1cccc(CCNC(C)Cc2ccc(OCCCCOc3ccccc3)cc2)c1", "note": "(stereo not given)", "Inhibition": "97%"}
{"smiles": "O=C(CCCCCc1ccccc1)NC1CCC(CN2CCC(c3c[nH]c4ccccc34)CC2)CC1", "note": "(stereo not given)", "Inhibition": "86%"}
{"smiles": "Cc1[nH]c2ccc(NS(C)(=O)=O)cc2c1C1CCN(CC2CCN(C(=O)/C=C/c3ccc(Cl)c(Cl)c3)CC2)CC1", "Inhibition": "99%"}
{"smiles": "COc1ccc2nc(-c3ccc(F)cc3)cc([C@@H](O)[C@@H]3C[C@@H]4CCN3CC4C=NO)c2c1", "note": "(stereo not given in full)", "Inhibition": "100%"}
{"smiles": "CC[C@H]1CN2CC[C@H]1C[C@H]2[C@H](O)c1cc(-c2ccc(SC)cc2)nc2ccc(OC)cc12.Cl", "Inhibition": "98%"}
{"smiles": "Br.COC(=O)c1ccc(CC(C)NCC(O)c2cccc(SC(F)(F)F)c2)cc1", "note": "(stereo not given)", "Inhibition": "96%"}
{"smiles": "Oc1cccc(C2CCCN(Cc3cccc4cc[nH]c34)C2)c1", "note": "(stereo not given)", "Inhibition": "100%"}
{"smiles": "COc1ccc2[nH]cc(C3=CCN(Cc4ccccc4)CC3)c2c1", "Inhibition": "90%"}
{"smiles": "O=C(Cc1c(-c2ccccc2)[nH]c2ccccc12)NC1CCC(CN2CCC(c3c[nH]c4ccccc34)CC2)CC1", "note": "(stereo not given)", "Inhibition": "100%"}
{"smiles": "CC[C@H]1CN2CC[C@@H]1C[C@H]2[C@H](O)c1cc(N2CCC(O)CC2)nc2ccc(OC)cc12", "Inhibition": "99%"}
{"smiles": "O=C(Cc1cc(=O)oc2cc(O)ccc12)NC1CCC(CN2CCC(c3c[nH]c4ccccc34)CC2)CC1", "note": "(stereo not given)", "Inhibition": "96%"}
{"smiles": "Cc1cc(NC(=O)[C@H](CC(C)C)Nc2ccc(C#N)c3ccccc23)ccc1F.O=C(O)C(F)(F)F", "Inhibition": "95%"}
{"smiles": "CCOc1ccc(-c2nc3cc(-c4nc5cc(N6CCN(C)CC6)ccc5[nH]4)ccc3[nH]2)cc1.Cl.O", "Inhibition": "100%"}
{"smiles": "CN1C(=O)[C@H](NC(=O)[C@@H](Cc2ccccc2)NC(=S)Nc2ccccc2)N=C(c2ccccc2)c2ccccc21", "Inhibition": "86%"}
{"smiles": "CC(=O)Nc1ccc(OCCN(CC(C)(C)C)c2ccc(C#N)c(C(F)(F)F)c2)c(Cl)c1", "Inhibition": "87%"}
